Experimental data taken from ChEMBL document CHEMBL3988442, “University of Dundee, Small-Polar-MMV Screening Library” (2021).
Out of some 48,000 compounds screened, about 13,000 (27%) showed an effect of 50% or more. The list shows a part of the results.

system: Wolbachia pipientis; assay: Anti-Wolbachia Cell-Based Screen; assay type: functional; parameters: scale not given: in the data most compounds retested in dose-response had high values; conditions: 5 µM

| Structure (SMILES) | Percent Effect |
| --- | --- |
| Cc1nc(N2CCOCC2)nc(C)c1NC(=O)c1ccco1 | 3.58% |
| Cc1cc(NC(=O)CNc2ccc(Br)cc2F)on1 | -13.69% |
| CNc1nc(CNC(=O)Nc2ccc(OC(C)C)cc2F)cs1 | 6.813% |
| Cc1ccc(-c2ncc(CN3CCOC(c4ccco4)C3)s2)o1 (stereo not given) | 2.096% |
| CC(C)C(NC(=O)NCCNc1cnccn1)c1cccs1 (stereo not given) | 101.3% |
| CN(CCSc1ccccc1)C(=O)C(c1cccnc1)N1CCOCC1 (stereo not given) | 0.338% |
| CCOc1cc([C@@H]2N[C@H](c3nccs3)Cc3ccsc32)ccc1OC | 100.4% |
| CN(Cc1ccc(C#N)cc1)C(=O)c1ccnc(OC2CCC2)c1 | -4.84% |
| CN(C(=O)COc1ccc(F)cc1)[C@@H]1CS(=O)(=O)C[C@H]1O | 1.163% |
| COc1ccc(Cc2nnc3n2N=C(C(C)(C)C)CS3)cc1 | 3.244% |
| Cn1cnnc1C1CCCN(C(=O)c2cc(-c3ccccc3)on2)C1 (stereo not given) | 103.3% |
| O=C(Nc1ccccc1)C1=NOC2(CCCN(C(=O)N3CCCC3)C2)C1 (stereo not given) | 131.1% |
| COCC(=O)N1CCC(c2cccc(Cc3ccc(F)cc3)n2)CC1 | -12.66% |
| Cc1ncccc1Oc1nccnc1C1CCCN(C(C)C)C1 (stereo not given) | 134.2% |
| CCc1noc(C2CCCCN2C(=O)c2ccccc2)n1 (stereo not given) | 1.293% |
| Cc1ccc(C(=O)NCCCC2(C3OCCO3)CCOCC2)cc1C | -3.842% |
| Cc1ccc(NS(=O)(=O)c2cc(C(=O)O)oc2C)c(Br)c1 | 0.9383% |
| CN(C)Cc1ccc(NC(=O)c2nccn3ccnc23)cc1 | 4.692% |

| Structure (SMILES) | Percent Effect |
| --- | --- |
| COCCOc1ccnc(-c2noc([C@@H]3CCCN3CC(C)C)n2)c1 | -7.911% |
| COCC1CN(Cc2sccc2C)Cc2nnn(CC3CC3)c21.O=C(O)C(F)(F)F (stereo not given) | 8.391% |
| Cc1cc(C)c2c(N3CCN(C(=O)N(C)C)CC3)ncnc2n1 | 111.7% |
| CN(CCO)Cc1nnc(C2CCN(CC(C)(C)C)CC2)n1C | 3.482% |
| CN(Cc1ccccc1)C1(C(=O)NCC(N)=O)Cc2ccccc2C1 | -1.712% |
| CC(C)(C)c1cnc(CN2CCC[C@H]2CO)o1 | -3.159% |
| O=C(NCCNc1cnccn1)N1CC=C(c2ccc(O)cc2)CC1 | -14.06% |
| CC(C)[C@H]1CN(Cc2ccccn2)C[C@@H]1NC(=O)CC1CCC1 | -7.125% |
| CN(Cc1nc(Cc2cccc(C(F)(F)F)c2)no1)C(C1CC1)C1CC1 | 104.1% |
| O=C(c1cncc2ccccc12)N1CCC[C@@H]1CO | 106.1% |
| Cc1n[nH]c(C)c1CCNC(=O)Nc1ccc2c(c1)COC2 | -11.47% |
| O=C(CC1CCc2ccccc21)NC1(C(=O)O)CCOCC1 (stereo not given) | -1.321% |
| CC(=O)N1CCc2c(nc(N(C)C)nc2NCc2cccs2)C1 | 5.703% |
| CS(=O)(=O)N1CC2(CCN(C3CCCCC3)C2)Cc2ccccc21 (stereo not given) | 120% |
| O=C(Cc1c[nH]c(=O)[nH]c1=O)N1CCCCC1CCc1ccccc1 (stereo not given) | -18.96% |
| COCc1nn(CC2CC2)c2c1CN(Cc1cccs1)CC2.O=C(O)C(F)(F)F | -6.214% |
| CSCc1noc(Cn2ncn3cccc3c2=O)n1 | 40.19% |
